PubChem BioAssay AID1986 (Sanford-Burnham Center for Chemical Genomics, 2009)
About 890 (0.31%) of roughly 290,000 compounds were called active. Rule as the data show it: active = inhibition mostly above about 52% (no sharp cut-off); inactive = mostly below about 76%. Many of the other results were omitted from the sample, so actives are more common in it than they were.

Test: cell-free HIV fusion peptide-binding blockers – biochemical, uHTS, fluorescence dequenching, primary screen (AID 1986)
Details: 30 min, stronger effect = higher value
[1] = measured here: repeat confirmation average inhibition, at 18.6 µM

Row | SMILES | inhibition (at 20 µM) | inhibition [1] [%]
1 | O=C(Nc1ccccc1C(=O)O)/C(=C/c1ccc([N+](=O)[O-])cc1)NC(=O)c1ccc(Br)o1 | 20.5% (inactive) | 
2 | O=C(N/N=C/c1ccncc1)c1cc(C2CC2)nc2ccccc12 | -0.8% (inactive) | 
3 | O=C(N/N=C/c1cc(Br)cc(Br)c1O)c1cccc(S(=O)(=O)N2CCOCC2)c1 | 80.2% (active) | 53.2
4 | CC(C)Cc1nc(S(=O)(=O)c2ccc(Cl)cc2)c(N2CCOCC2)o1 | 1.2% (inactive) | 
5 | Cn1cc(CN2CCN(CC(C)(C)C)C(CCO)C2)c2ccccc21 (centres undefined) | 2.5% (inactive) | 
6 | Cc1ccc(C)c(N2CCN(C(=O)CCCn3c(=S)[nH]c4cc5c(cc4c3=O)OCO5)CC2)c1 | -4.3% (inactive) | 
7 | COCC(C)n1c(SCC(=O)c2cc(C)n(C)c2C)nc2ccccc2c1=O (centres undefined) | 0.2% (inactive) | 
8 | CCCn1nc([N+](=O)[O-])c(C(C#N)c2nc3ccccc3s2)c(Cl)c1=O (centres undefined) | 52.4% (inactive) | 39.3
9 | O=C(CN1C(=O)NC2(CCCC2)C1=O)Nc1cccc(Cl)c1Cl | 0.8% (inactive) | 
10 | CCCCN(C)CCNC(=O)CN1C(=O)CSc2ccc(S(=O)(=O)N3CCOCC3)cc21 | 1% (inactive) | 
11 | O=C(CCCl)Nc1cc(SCCO)cc([N+](=O)[O-])c1 | 0.1% (inactive) | 
12 | COc1ccccc1CN1C(=S)SC(C)(C)C1NO (centres undefined) | -0.5% (inactive) | 
13 | CCCCCCn1c(=O)[nH]c2nc3cc(N)c(C)cc3nc2c1=O | 38.8% (inactive) | 
14 | O=C(O)C(Cc1ccccc1)N1C(=O)CCC1=O (centres undefined) | -1.2% (inactive) | 
15 | CC(Oc1ccccc1)C(=O)NNC(=O)c1cccs1 (centres undefined) | -0.2% (inactive) | 
16 | COC1OC(COC(=O)c2ccccc2)C(OC(=O)c2ccccc2)C1OC(=O)c1ccccc1 (centres undefined) | -0.6% (inactive) | 
17 | COc1ccccc1C(=O)N/C(=C/c1ccc(Br)cc1)C(=O)NCCO | 7.1% (inactive) | 
18 | Clc1cccc(CNCCCSc2ncccn2)c1 | -1.9% (inactive) | 
19 | O=C(NC(Cc1ccccc1)C(=O)O)/C(=C\c1ccc(F)cc1)NC(=O)c1ccccc1 (centres undefined) | 12.8% (inactive) | 
20 | Cc1cc2ncc(C(N)=O)cn2n1 | -1.8% (inactive) | 
21 | O=C(NC(c1ccccc1)c1cc(Cl)c2cccnc2c1O)c1cccnc1 (centres undefined) | 0.8% (inactive) | 
22 | Cc1cc(/C=C2/C(=N)N3C(=NC2=O)SN=C3S(C)(=O)=O)c(C)n1-c1ccc(F)cc1 | 75.8% (inactive) | 45.6
23 | Cc1ccc(-c2nn(-c3ccccc3)cc2/C=C/C(=O)O)o1 | 5.9% (inactive) | 
24 | CCC(C)NC(=O)C1CCC(CNS(=O)(=O)c2ccccc2)CC1 (centres undefined) | -0.4% (inactive) | 
25 | CC(C)(C)OC(=O)CN1C(=O)S/C(=C\c2ccc(-c3cccc(C(=O)O)c3)o2)C1=O | 51.8% (inactive) | 40.6

Row | SMILES | inhibition (at 20 µM) | inhibition [1] [%]
26 | Cc1ccc(N=C2NC(=O)/C(=C/C=C/c3ccco3)S2)cc1 | 52.6% (inactive) | 1.5
27 | Cc1cc(NC(=O)CCCC(=O)N(CC(=O)NC2CCCCC2)c2ccccc2)no1 | -0.7% (inactive) | 
28 | N#C/C(=C\c1ccc(-c2cccc(C(F)(F)F)c2)o1)C(=O)Nn1cnnc1 | 49.6% (inactive) | 
29 | CCOC(=O)c1c(NC(=S)Nc2ccc(Cl)cc2)sc2c1CCN(C)C2 | 23.1% (inactive) | 
30 | CCCCCCc1cc2cc(-c3nnc(-c4ccccc4O)o3)c(=O)oc2cc1O | 65.1% (inactive) | 47.7
31 | Cc1ccc(-c2csc3ncnc(SCc4ccc(C(=O)O)cc4)c23)cc1 | 66.8% (active) | 
32 | COC(=O)c1ccc(OCC2c3cc(OC)c(OC)cc3CCN2C(=O)c2ccco2)cc1 (centres undefined) | -1.1% (inactive) | 
33 | Cc1ccc(/C=C2\SC(=S)N(C3CCS(=O)(=O)C3)C2=O)o1 (centres undefined) | 25.1% (inactive) | 
34 | CCCCOc1ccc(-c2cc(C(F)(F)F)c(C#N)c(SCC(=O)O)n2)cc1 | 79.3% (active) | 
35 | N#C/C(=C/c1ccc(OCc2ccc(C(=O)O)cc2)c(Br)c1)c1cccc(F)c1 | 87.9% (active) | 
36 | O=C(O)CN1C(=O)/C(=C\C(Br)=C\c2ccccc2)SC1=S | 62.6% (active) | 
37 | Cc1ccc(-c2csc(NC(=O)c3ccco3)n2)cc1C | 2% (inactive) | 
38 | Cc1ccc(CN2CCC(n3nccc3NC(=O)C3CCOC3)CC2)cc1C (centres undefined) | -0.8% (inactive) | 
39 | CN(c1ccccc1)c1ccc(/C=C(\CCC(=O)O)c2nc3ccccc3s2)cc1[N+](=O)[O-] | 65% (active) | 
40 | Cc1ccc(-c2nc3sc(C#N)c(N)n3c(=O)c2C#N)cc1 | 59.9% (active) | 52.2
41 | COc1ccc(/C=c2\s/c(=C/C(=O)c3ccc(C)cc3)[nH]c2=O)cc1OC | 77.2% (active) | 
42 | COc1ccc(N(CC(=O)N2CCc3ccccc3C2)S(C)(=O)=O)cc1 | -1.6% (inactive) | 
43 | O=C(CCl)Nc1nc(-c2ccco2)c(-c2ccco2)s1 | 64.5% (active) | 
44 | O=C(Oc1ccc2c(c1)O/C(=C\c1ccncc1)C2=O)c1ccccc1 | 86.3% (inactive) | 3
45 | CCOc1ccc(N2C(=O)C3Sc4[nH]c(=O)sc4C(/C=C/c4ccccc4)C3C2=O)cc1 (centres undefined) | 53.6% (active) | 
46 | NC(=O)NCc1cccc(Cl)c1 | 2.5% (inactive) | 
47 | COc1cc(OC)c(OC)cc1/C=C1\Oc2cc(OCC(=O)N3Cc4ccccc4C[C@H]3C(=O)O)ccc2C1=O | 123% (active) | 106
48 | Cc1cc2ccccn2c1C(=O)c1ccc(NN)c([N+](=O)[O-])c1 | -4.5% (inactive) | 
49 | CCCN1C=CC(=C/C=C(\C#N)C(=O)OCC)C=C1 | 0.7% (inactive) | 
50 | COc1cccc(OC)c1C(=O)Oc1ccc2c(c1)O/C(=C\c1ccncc1)C2=O | 3.9% (inactive) | 

Row | SMILES | inhibition (at 20 µM) | inhibition [1] [%]
51 | Cc1cccc(N=Nc2c(O)[nH]c3ccc(Br)cc23)c1 | 13.9% (inactive) | 
52 | CCCCCCc1cc2cc(-c3nnc(-c4cc(OC)c(OC)c(OC)c4)o3)c(=O)oc2cc1O | 73.7% (active) | 61.9
53 | O=C(O)C(Cc1ccccc1)N1C(=O)/C(=C/c2cccc3ccccc23)SC1=S (centres undefined) | 52.6% (active) | 
54 | COc1cc(C(=O)NCC(=O)N/N=C(/C)c2cccs2)cc(OC)c1OC | -1.2% (inactive) | 
55 | O=C1NN(c2ccccc2)C(=O)/C1=C/c1ccc(Sc2ccc(Cl)cc2)o1 | 17.5% (inactive) | 
56 | COC(=O)c1cc2ccccc2c(-c2c(OC)c(C(=O)OC)cc3ccccc23)c1OC | -0.9% (inactive) | 
57 | CCOc1ccc(/C=C2\SC(=S)N(C(C(=O)O)c3ccccc3)C2=O)cc1OC (centres undefined) | 12.1% (inactive) | 
58 | CCC12CN3CCN(CC(C3)/C1=N\NC(=O)c1ccc(F)cc1)C2 | 0.1% (inactive) | 
59 | CC1(C)Cc2nc3sc4c(N5CCCC5)nnnc4c3cc2CO1 | 0.1% (inactive) | 
60 | Cc1cccc2c1N(C(=O)c1ccco1)C(C)(C)c1ssc(=S)c1-2 | -4.4% (inactive) | 
61 | O=C(Nc1cccc(O)c1)c1ccc([N+](=O)[O-])cc1Cl | 0.3% (inactive) | 
62 | COc1ccc2[nH]cc(/C=C/c3cc[n+](C)cc3)c2c1 | 18.3% (inactive) | 
63 | Cc1ccc(N/C=C2\CCCCC2=O)nc1 | 0.7% (inactive) | 
64 | COc1ccc2nc3cc(Cl)ccc3c(Nc3cc(C(C)C)c(O)cc3C)c2c1 | -5.4% (inactive) | 
65 | CCCC1C2CN(C(C)C)CC=C2C(C#N)=C(N)C1(C#N)C#N (centres undefined) | -3.6% (inactive) | 
66 | O=C(Nc1cccc(C(=O)N2CCCCC2)c1)c1ccccc1Br | -1.4% (inactive) | 
67 | CCC(C)NC(=O)COC(=O)c1cccnc1Nc1ccccc1F (centres undefined) | 0.1% (inactive) | 
68 | O=C1S/C(=C\C=C\c2ccco2)C(=O)N1c1ccc(O)cc1 | 78.1% (active) | 
69 | O=[N+]([O-])c1cc(/C=N\Nc2nc(-c3ccccc3)cs2)ccc1O | 33.1% (inactive) | 
70 | CCS(=O)(=O)C1=NN2C(=N)/C(=C\c3ccc(OS(=O)(=O)c4ccccc4)cc3)C(=O)N=C2S1 | 39.1% (inactive) | 
71 | Cc1cc(C)n2cc(CSc3nncn3C)nc2n1 | -1.3% (inactive) | 
72 | O=C(N=c1ccn(-c2nc3ccccc3nc2NS(=O)(=O)c2ccccc2)cc1)c1ccccc1Cl | 24.6% (inactive) | 
73 | CCOC(=O)C1=C(C)C2C3C(=O)N(c4cc(C)ccc4C)C(=O)C3C1(C)C1C(=O)N(c3cc(C)ccc3C)C(=O)C21 (centres undefined) | -0.1% (inactive) | 
74 | CCOC(=O)CNC(=O)Cn1cnc2c(nnn2-c2ccccc2)c1=O | -0.8% (inactive) | 
75 | O=C(N/N=C/c1cc(Br)cc(Br)c1O)c1ccncc1 | 103% (active) | 59.2

Row | SMILES | inhibition (at 20 µM) | inhibition [1] [%]
76 | CCOc1ccc(-c2nn(-c3ccccc3)cc2/C=C2\SC(=S)N(C3CCS(=O)(=O)C3)C2=O)cc1 (centres undefined) | 78.9% (active) | 85
77 | O=C1NC(=Nc2ccccc2)/C(=C/c2ccco2)S1 | 47.9% (inactive) | 
78 | CCOC(=O)c1sc(=S)n(C)c1NC(=O)c1cccc(Br)c1 | -0.1% (inactive) | 
79 | CC1=NN(c2nc(-c3ccc(Cl)cc3)cs2)C(=O)C1 | -1.9% (inactive) | 
80 | O=C(O)c1ccc(/C=N/NC(=O)c2cc(-c3ccc4c5c(cccc35)CC4)n[nH]2)cc1 | 61.2% (inactive) | 7
81 | N#Cc1c(NC(=S)NC(=O)c2ccccc2)sc2c1CCN(CCc1ccccc1)C2 | 138% (inactive) | 
82 | Cc1ccc(C(=O)/C=C/c2ccc(-c3ccccc3[N+](=O)[O-])o2)cc1 | 35.4% (inactive) | 
83 | CC(C)=Cc1oc2ccc([N+](=O)[O-])cc2c1N1CCOCC1 | 0.3% (inactive) | 
84 | CCOc1ccc2nc(NC(=O)C34CC5CC(CC(NC(C)=O)(C5)C3)C4)sc2c1 | -1.2% (inactive) | 
85 | Cc1c(C(=O)N2CCC(C)CC2)cccc1[N+](=O)[O-] | -0.4% (inactive) | 
86 | COc1cc(/C=C2\C(=O)ON=C2c2ccccc2)cc(OC)c1OC | 1.4% (inactive) | 
87 | CC1=C(C#N)C(=O)N(C2CCS(=O)(=O)C2)C(=O)/C1=C\c1ccc(C)o1 (centres undefined) | 101% (active) | 
88 | S=C(NCc1ccccn1)Nc1ccccc1Cl | 1.2% (inactive) | 
89 | CCOc1cc2c(cc1/C=C/c1noc(C)c1[N+](=O)[O-])OC(C)C2 (centres undefined) | 97.9% (active) | 62.4
90 | O=C(/C=C/c1c[nH]c2ccccc12)c1ccccc1 | -2.9% (inactive) | 
91 | N#C/C(=C\c1ccco1)C(=O)Nc1cccc2ncccc12 | 1.5% (inactive) | 
92 | Nc1c(C(=O)OCC2CCCO2)c2nc3ccccc3nc2n1-c1ccc2c(c1)OCCO2 (centres undefined) | 0.3% (inactive) | 
93 | CCSc1nnc(-c2cccs2)o1 | 1.8% (inactive) | 
94 | O=C1/C(=C\c2ccco2)CCC/C1=C\c1ccco1 | 69.6% (inactive) | 3.2
95 | COc1cc(-n2nnnc2SC)c(OC)cc1Cl | 2.2% (inactive) | 
96 | COc1cc(CNCc2ccccc2Cl)ccc1OCC(=O)NC1CCCCC1 | 0.7% (inactive) | 
97 | CCN(CC)c1ccc2c(c1)oc(=O)c1c(Cl)cc(=O)oc12 | 106% (active) | 164
98 | Cc1nnsc1-c1nc2ccccc2[nH]1 | -1.6% (inactive) | 
